Screening results (PubChem)
Only some compounds are listed: those with a hit (about 2.1% of all), similar ones and a draw of the others.
ERAP1 inh: human ERAP1 aminopeptidase inhibitors, primary screen, biochemical, single point, plate reader; recombinant ERAP1, Leu-AMC fluorescence, 60 min; inhibition, % at 10.7 µM; actives 0.15% (n = 340,000);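 active means mean replicate inhibition of at least 30%, or all replicates individually reaching that 30% level; inactive means mean below 30% and not every replicate reaching it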;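 further: 0% = neutral control wells and 100% = L-leucinethiol positive control wells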
CFTR F508del cor: F508del CFTR correction, initial screen, CFBE line, single point; actives 0.36% (n = 350,000); activity (quench increase), % at 7.58 µM; CFBE cells, YFP halide quenching; stimulated with forskolin plus potentiator P3; % fluorescence drop versus neutral controls;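 active means mean added fluorescence quench of at least 8% versus neutral control, with both replicates also reaching 8%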;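 further: cells transiently co-express mutant CFTR-F508del with the halide-sensitive YFP; corrector assay measuring rescue of mutant channel to the surface after 24 h compound exposure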
Ecoli rRNA inh: reduced GFP signal of wild-type E. coli, primary screen, bacterial rRNA inhibitor project, GFP/RFP fluorescence, OD600, single point | E. coli WT GFP vs humanized-ribosome RFP mutants, 24 h; active compounds read low; DMSO median 0, no signal -100 | GFP signal change (wild-type ribosome), % (test concentration not listed) | actives 1.6% (n = 350,000) | AID 720706, 2013;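 active means significant combined selectivity score with lowered wild-type GFP, culture density cut under 30%, mutant RFP and density less affected; inactive means any of these conditions unmet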
ARNT TACC3 PPI: disruptors of ARNT/TACC3 protein interaction, primary screen, biochemical, AlphaScreen, single concentration. actives 0.66% (n = 390,000). AlphaScreen His-ARNT PAS-B/GST-TACC3 binding, luminescence; TACC3 fragment carries E629A point mutation. inhibition, % at 9.99 µM. Transforming acidic coiled-coil-containing protein 3 (Homo sapiens), Q9Y6A5;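 active means mean inhibition of replicates at least 50% and at least half of replicates each reaching 50%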;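 further: 0% = complete ARNT plus TACC3 wells and 100% = ARNT alone without TACC3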
PvdQ inh: P. aeruginosa PvdQ acylase inhibitors, primary screen, biochemical, fluorescence, plate reader and imaging, single point. PvdQ acylase [Pseudomonas aeruginosa LESB58]. purified PvdQ acylase. inhibition, % at 10 µM. actives 0.063% (n = 340,000). AID 488965, 2010; in the data active means inhibition above about 30%, passing the limit was not always enough;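 further: 0% = vehicle neutral wells and 100% = reference inhibitor wells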
* = called active by the depositor; . = no result shown; ! = a repeat was not active.

SMILES	ERAP1 inh	CFTR F508del cor	Ecoli rRNA inh	ARNT TACC3 PPI	PvdQ inh
O=C(CCn1c(=S)oc2ccccc21)Nc1ccc(F)cc1	-11	3	7	-4	-16
O=C(Nc1ccc(Cl)c(Cl)c1)N[C@H]1CC[C@@H](CCn2cc(C3CCCC3)nn2)O[C@@H]1CO	0	-1	-59	.	.
O=C(c1cc(COc2ccc3ncccc3c2)on1)N1CCCC1	2	-2	-24*	-10	8
c1ccc(Nc2ccccc2Nc2ccccn2)nc1	-3	0	90	3	-12
S=C(c1ccc(Br)cc1)N1CCN(Cc2ccccc2)CC1	1	2	-22*	8	-12
CCOC(=O)CSC1=C(C#N)C(c2sccc2C)C(C(C)=O)=C(C)N1 (stereo not given)	0	-1	-40*	-3	-5
O=C(CS(=O)(=O)c1ccccc1)Nc1ncc([N+](=O)[O-])s1	3	-2	-6	-2	-4
COC(=O)C1=CN(c2ccc(OC)cc2)C(N)=C(C#N)C1c1ccccc1F (stereo not given)	.	-3	-21	.	.
CCOC(=O)c1cnc(COc2ccc(OC)cc2)[nH]c1=O	.	53*	.	-2	0
O=C(CCN1C(=O)/C(=C/c2ccccc2Cl)SC1=S)N1CCCC1	3	-1	1	-1	-17
Cc1ccc(CNCC(=O)Nc2ccc(C)cc2Br)cc1	3	-1	-34	-6	-8
COc1ccccc1/C=C1\SC(=S)N(CCC(=O)NCCCn2ccnc2)C1=O	5	0	-24*	15	1
O=S(=O)(N[C@H]1CC[C@H](CCn2cc(-c3cccnc3)nn2)O[C@H]1CO)c1ccccc1	-4	2	2	-5	.
O=C1C=C(NCCc2cc(Br)c(O)c(Br)c2)C(=O)c2ncccc21	6	16*	-27*	64*	-3
CN(CC(=O)Nc1ccc(Cl)c(C(F)(F)F)c1)C(=O)CCN1C(=O)C2CCCCC2C1=O (stereo not given)	-1	10*	-22	4	-14
CS(=O)(=O)N(CC(=O)N1CCOCC1)c1cccc(Cl)c1	34*	-2	4	.	.
O=C(Nc1ccccc1F)N[C@H]1CC[C@@H](CCNC(=O)C2CC2)O[C@H]1CO	0	4	0	-1	.
CCCNC(=O)Nc1ccc2c(c1)C(=O)N(C)[C@@H]1CC[C@H](CC(=O)NC3CCC3)O[C@@H]1CO2	.	-1	6	-16	.
Nc1csnc1C(=O)O	.	.	.	46*	-9
CCSC1=C(C#N)C(c2ccc(C)s2)CC(=O)N1 (stereo not given)	5	0	12	-1	-6
CC1(C)Cc2c(sc3ncnc(NN)c23)CO1	0	1	6	47*	-5
O=C(C[C@@H]1CC[C@@H]2[C@H](COC[C@H](O)CN2Cc2cccc(C(F)(F)F)c2)O1)NCc1ccccc1	-4	3	-6	-19	.
CC(C)c1cccc(O)c(=O)c1	0	3	1	-25	10
COc1ccc(/C=C/C(=O)c2ccoc2)cc1	-2	.	-9	-2	40*
O=C(CN1c2ccccc2S(=O)(=O)c2ccccc21)NCc1ccc(F)cc1	4	-1	-33*	2	-8
SMILES	ERAP1 inh	CFTR F508del cor	Ecoli rRNA inh	ARNT TACC3 PPI	PvdQ inh
COc1cccc(-c2ccc3c(c2)[C@@H]2[C@@H](CCN2S(=O)(=O)c2ccccc2C)[C@H](CO)N3C)c1	-3	2	1	-9	.
CSc1cccc(NC(=S)N2CCC(c3ccccc3)C2)c1 (stereo not given)	1	.	-25*	-5	-3
CSc1cccc(NC(=S)NC(=O)CCc2ccccc2)c1	0	0	-20	-7	-11
C[C@H]1CN([C@@H](C)CO)C(=O)Cc2cc(NC(=O)Nc3cccc4ccccc34)ccc2O[C@@H]1CN(C)S(=O)(=O)c1ccc(Cl)cc1	-1	2	3	6	.
O=C(N/N=C/c1c(O)n(-c2ccc(Cl)cn2)c(=O)c2ccccc12)c1ccncc1	.	.	.	42*	-3
COc1cc(-c2cnc3c(NC=O)cc(-c4cccc(C(F)(F)F)c4)cn23)cc(OC)c1OC	-1	8.7*	-2	.	.
Cc1cccc(NC(=O)Nc2ccc(Cl)c(Cl)c2)n1	-5	4	-26*	-1	-5
O=C(Nc1cccc(Cl)c1)N[C@@H]1CC[C@H](CCNC(=O)C2CCCCC2)O[C@@H]1CO	4	-2	-6	4	.
O=C(N/N=C/c1ccccn1)c1cc(-c2cccc3ccccc23)n[nH]1	3	1	-30	.	-7
CCCC(=O)Nc1ccc2c(c1)C(=O)N(C)[C@H]1CC[C@H](CC(=O)NCCOC)O[C@@H]1CO2	.	-2	2	-1	.
Cc1cccc(S(=O)(=O)N2CCCCN3[C@H](C2)[C@H](c2ccc(C#C[C@H](C)O)cc2)[C@@H]3CO)c1	0	2	-3	2	.
Cn1c(SCc2ccccc2)nc(N)c(N=O)c1=O	1	1	-20*	.	.
Cc1cccc(NC(=O)Cn2c(/C=C/c3ccccc3)nc3ccccc32)c1	1	.	-16	48*	-12
Cc1ccc(C(CC(=O)N2CCCC2)c2ccccc2)c(O)c1 (stereo not given)	1	-4	-26*	7	-1
N#Cc1ccc(OCC(=O)N2CCN(S(=O)(=O)c3ccc(Cl)s3)CC2)cc1	-2	4	-20*	-6	-14
CC(C)OC(=O)CSc1nnc(-c2ccccn2)n1N	0	0	6	.	.
C(=N\Nc1ccc2nncn2n1)/c1ccccn1	-2	2	-34*	51*	1
CC(=O)Oc1ccccc1C(=O)C=Cc1cccc([N+](=O)[O-])c1	1	-1	-45*	1	-9
CC(=O)/C(=N/Nc1ccccc1[N+](=O)[O-])N1CCCc2ccccc21	.	1	-28*	.	.
C[C@H](CO)N1C[C@H](C)[C@H](CN(C)S(=O)(=O)c2cccs2)Oc2ccc(NC(=O)Cn3cnnn3)cc2C1=O	-2	-4	-2	-6	.
O=C(NNS(=O)(=O)c1cccc(Cl)c1)c1cc(-c2ccc(F)cc2)nc2ccccc12	-4	-1	-19*	-5	-12
